Compound activity as filed in PubChem.
In the library only some 19% were active in any assay of this set; here they are far more common.
IL-1B inflam inh: inhibitors of inflammasome signaling (IL-1 beta secretion) | AID 743279 | THP-1 LPS/ATP IL-1B secretion, AlphaLISA, 16 h; stronger effect = lower value | 360,000 compounds, 4.7% hits | activity change, % at 57.5 µM; in the data active = activity change below about -50%; inconclusive = mostly about -30% to -49%
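THP-1 cells pretreated 1 hr with compounds (up to 57.5 uM final), then stimulated with LPS (250 ng/mL final) plus ATP (1.25 mM final); secreted IL-1B measured by AlphaLISA after 16 hr, decreased signal indicating inhibition.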
DT40 TDP1 no CPT: qHTS for Inhibitors of human tyrosyl-DNA phosphodiesterase 1 (TDP1): qHTS in cells in absence of CPT. DT40 Tdp1-/- hTDP1 cells, no CPT, ATP luminescence, 48 h. Potency, µM (highest dose often 46.2 µM), inactives show at the highest dose activity change, negative = growth inhibition, actives largely listed as inhibitors. 420,000 compounds, 15% hits; also: potency is read from the fitted curve at half-maximal effect; nearly all actives have a fitted effect of over 55% in size
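Chicken DT40 Tdp1-/- cells complemented with human TDP1, screened without camptothecin (DMSO vehicle only), 400 cells/well. Compounds pin-transferred, cells incubated at 37 °C for at least 48 hr. Growth read as ATP-dependent luminescence (CellTiter-Glo, 30 min at RT).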
HT1080 IDH1KD tx: toxicity to HT-1080 IDH1 knockdown cells (counter line); HT-1080 IDH1 knockdown viability, ATP luminescence, 48 h; Potency, µM (doses to about 46.1 µM), for inactives: top-dose activity, negative = toxicity, actives largely listed as cytotoxic; 360,000 compounds, 2% hits;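 also: potency is read from the fitted curve at half-maximal effect; 0% = DMSO wells and -100% = cell-free medium wells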
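Viability of IDH1-knockdown HT-1080 fibrosarcoma cells was assessed by CellTiter-Glo after 48 h at 37 °C with titrated compound; concentration-effect curves were classified by fit quality and response size.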
DT40 TDP1 CPT: DT40-hTDP1 cell growth loss with CPT; 420,000 compounds, 12% hits; Potency, µM (doses to about 46.2 µM), without a hit: at the top dose activity change, negative = growth inhibition, most hits filed as inhibitors; AID 686979; chicken DT40 Tdp1-/-;hTDP1 cells + 20 nM CPT, ATP luminescence, 48 h; also: potency is read from the fitted curve at half-maximal effect; nearly all actives have a fitted effect of over 55% in size
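Chicken DT40 Tdp1-/- cells stably complemented with human TDP1 were seeded at 400 cells/well in medium containing 20 nM camptothecin, exposed to pin-transferred compounds, and grown at 37 °C for at least 48 hr. Viability was read as ATP luminescence.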
HT1080-NT tox: kills 2HG-producing HT-1080-NT fibrosarcoma cells; HT-1080-NT fibrosarcoma viability, CellTiter-Glo ATP luminescence, 48 h; AID 686970; 360,000 compounds, 1.6% hits; Potency, µM (titrated, usually from 46.1 µM), for the others: top-dose activity, negative = less viability, most hits filed as cytotoxic;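 also: NT is the 2HG producing partner of a matched IDH1 knockdown line; potency is read from the fitted curve at half-maximal effect; 0% = DMSO-treated cells and -100% = media-only wells without cells; nearly all actives have a fitted effect of over 55% in size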
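A 48-hour cytotoxicity screen used HT-1080-NT cells plated 2 hours before compound delivery. ATP-based CellTiter-Glo luminescence measured viability, normalized to DMSO and no-cell controls.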
* marks the source's active call; other numbers are inactive results; ? = inconclusive; / = no result given; ! = not active in a repeat. Unless noted, calls follow the shape of the dose curve; as a rule, active = well fitted curve in the direction sought with a large enough effect; inconclusive = small, poorly fitted or top-dose-only effect, or another doubt; inactive = no such curve, though single readings can be large; an effect the other way counts as inactive or inconclusive. Unless noted, % is scaled to controls: 0 for no effect and ±100 for the full control effect.

SMILES	IL-1B inflam inh	DT40 TDP1 no CPT	HT1080 IDH1KD tx	DT40 TDP1 CPT	HT1080-NT tox
O=C(Nc1ncc(Cc2ccc(Cl)cc2Cl)s1)c1ccc([N+](=O)[O-])cc1	-10.4	18.4µM*	-1.2%	18.4µM*	-5.9%
COc1cc(N=C2C(=O)N3c4c(cccc42)C(C)=CC3(C)C)cc(OC)c1	-13.6	5.17µM*	-1.5%	6.51µM*	0.7%
COC(=O)C[C@H]1C=C[C@@H](C(C(=O)OC)C(=O)OC)CN1C(C)=O	47.8	-14.5%	12.5%	7.2%	14.1%
O=C(Nc1cccc(Cl)c1N1CCOCC1)c1ccc([N+](=O)[O-])o1	-14.7	?	8.1%	?	10.9%
CN(Cc1ccccc1)C(=O)c1oc(=O)c2ccccc2c1-c1ccccc1	0.9	?	-19.9%	?	-13.0%
Brc1ccc(-c2nc3ncccn3c2NC2CCCCC2)o1	-4.6	?	-18.7%	16.4µM*	-25.8%
CC1(C(=O)Nc2cccc3ccccc23)CCN1C(=O)Cc1ccc(Cl)cc1Cl (configuration not stated)	-22.2	?	?	-105.3%	?
O=c1[nH]c(COc2ccccc2)nc2ccccc12	-18.2	?	-25.0%	20.6µM*	-9.9%
O=C(COc1ccc2c(c1)OCO2)NCc1cccs1	0.9	-3.2%	11.6%	-4.8%	6.5%
O=C(Nc1cccc(C(F)(F)F)c1)Nc1ccc2nc([C@@H]3O[C@H](CO)[C@@H](O)[C@H](O)[C@H]3O)[nH]c2c1	21.1	5.7%	12.6%	10.5%	12.7%
CCN1C[C@@H]2[C@@H]3C(=O)N(Cc4ccccc4)C(=O)[C@@H]3[C@](CC)(C1=O)N2C(=O)c1ccc(F)cc1	14.0	-11.0%	12.9%	-16.8%	-0.6%
C=CCS(=O)(=O)c1nc2ccccc2s1	-115.0*	20.6µM*	-4.9%	16.4µM*	-8.8%
O=C(CNC(=O)c1ccc2c(c1)OCO2)N/N=C/c1cccc([N+](=O)[O-])c1	29.5	-28.9%	15.5%	-6.3%	15.6%
Clc1cccc(CNc2ccn3nc(-c4ccc(OCc5ccccc5)cc4)cc3n2)c1	-16.5	?	-26.3%	16.4µM*	-12.8%
Cc1ccc(/C=C/C(=O)NC(=S)Nc2ccccc2C(=O)NC2CCCCC2)cc1	-10.6	11.6µM*	18.6%	13µM*	6.8%
COc1cccc(CC2(CO)CCCN(Cc3ccccc3Cl)C2)c1 (configuration not stated)	-0.3	?	-7.6%	?	-5.4%
OC(c1ccc(F)cc1)c1ncc(-c2ccc(Oc3ccccc3)cc2)[nH]1 (configuration not stated)	-4.1	16.4µM*	?	?	?
Cc1ccc(S(=O)(=O)N2CCN(C(C(=O)Nc3ccc(F)cc3)c3ccccc3)CC2)cc1 (configuration not stated)	-13.8	?	0.9%	-19.1%	7.8%
Oc1ccc(N=Cc2ccc(OCc3ccccc3)cc2)cc1	23.9	20.6µM*	?	20.6µM*	?
Cn1c(SCC(=O)Nc2ccc(F)cc2)nc2c([nH]c3ccccc32)c1=O	54.5	?	2.5%	18.4µM*	-1.7%
Cc1ccc(-n2c(SCC(=O)N3CCC(C)CC3)nc3c([nH]c4ccccc43)c2=O)cc1	/	-23.2%	/	-24.4%	/
CCOC(=O)N1CCN(Cc2nc(N)nc(Nc3ccc(OC)cc3)n2)CC1	-11.7	-15.5%	?	-0.9%	5.3%
Cc1cccc(-n2ncc3c(NCc4ccco4)ncnc32)c1	-8.6	11.6µM*	?	13µM*	?
CCc1ccc2nc(N=C(N)N)nc(C)c2c1	-91.3*	7.31µM*	?	10.3µM*	?
Cc1c(C(=O)Nc2ccc(Br)cc2F)sc2ncnc(N(C)C3CCCCC3)c12	/	-4.3%	/	-0.2%	/
SMILES	IL-1B inflam inh	DT40 TDP1 no CPT	HT1080 IDH1KD tx	DT40 TDP1 CPT	HT1080-NT tox
O=C(/C=C/c1ccco1)Nc1ccc(N2CCCC2)cc1	-1.8	-9.6%	21.4%	-0.2%	13.3%
O=C1C2CC3CC1CC(O)(C3)C2	/	6.9%	/	-2.0%	/
CCOC(=O)Cc1ccc(Nc2nc(NCCOC)nc3ccsc23)cc1	-27.8	14.6µM*	-17.2%	13µM*	-1.4%
OCC1(Cc2cccc(Cl)c2)CCCN(Cc2sc(N3CCCC3)nc2Cl)C1 (configuration not stated)	8.2	18.4µM*	-9.4%	20.6µM*	-4.7%
Cc1cccc(C)c1NC(=O)CN1C(=O)NC(C)(C2CC2)C1=O (configuration not stated)	15.6	4.5%	-7.7%	8.6%	-0.4%
COc1ccc(-c2cc3c(=O)n(CC(=O)Nc4cc(C)ccc4C)ccn3n2)cc1	/	-5.8%	/	0.4%	/
CCN(CC)c1nc2c(S(=O)(=O)c3cccc(Cl)c3)nnn2c2ccsc12	/	20.6µM*	/	8.2µM*	/
COc1ccc(OCC(=O)Nc2cc3oc4ccccc4c3cc2OC)cc1	11.4	-28.9%	27.4%	8.9%	19.8%
COc1cccc(N2CCN(c3ncnc4c3[nH]c3ccc(F)cc34)CC2C)c1 (configuration not stated)	-112.0*	1.64µM*	7.31µM*	1.64µM*	6.51µM*
C[C@@H]1C(c2cccc(Cl)c2)=NN(c2ccccc2)[C@H]1C(=O)N1CCOC1=O	-77.7*	?	-12.9%	?	-8.8%
N#Cc1c(N)n(CCOC(=O)c2cccc(Br)c2)c2nc3ccccc3nc12	13.9	?	-24.4%	-9.4%	-20.0%
COc1cccc(C(=O)NNC(=O)Cc2ccc([N+](=O)[O-])cc2)c1	5.6	-5.4%	13.4%	0.4%	17.3%
CCn1cc(CNC(=O)c2ccc(OC3CCN(Cc4ccccn4)CC3)cc2)cn1	49.4	?	-12.7%	?	-10.3%
CCn1nc(C)c(CN2CCCC(CNS(=O)(=O)c3ccc(OC)cc3)C2)c1C (configuration not stated)	22.1	?	-6.7%	20.6µM*	-0.6%
CCN(CC(=O)Nc1ccc(NC(C)=O)cc1)C(=O)CCCOc1ccc(C(C)(C)C)cc1	-1.0	23.1µM*	?	18.4µM*	-29.7%
Cc1ccc(Cn2c(=N)c(S(=O)(=O)c3ccc(Br)cc3)cc3c(=O)n4ccccc4nc32)cc1	-5.9	6.6%	1.6%	-2.3%	20.0%
CC1CCCC(C)N1C(=O)COC(=O)CCC(=O)c1ccc(F)cc1 (configuration not stated)	-0.3	?	3.5%	-29.2%	4.4%
CC(C)N(C(=O)[C@H]1C[C@H](CC(=O)NCC23CC4CC(CC(C4)C2)C3)C(=O)N2CCc3c([nH]c4cc(CCC(=O)N(C)C)ccc34)[C@]12C)C(C)C	-26.3	7.31µM*	9.9%	6.51µM*	6.5%
O=C1Nc2ccc(Cl)cc2C12Nc1ccccc1-c1nnc(SCc3ccccc3F)nc1O2 (configuration not stated)	27.4	?	9.3%	14.6µM*	3.3%
O=C(CC(Nc1ccc(F)cc1)C(=O)OCC(=O)c1cccs1)c1ccccc1 (configuration not stated)	0.0	?	15.8%	?	6.8%
CCOC(=O)c1cc2c(ccc3ccccc32)oc1=O	13.8	0.8%	/	12.2%	/
